# PubChem BioAssay AID1851 (National Center for Advancing Translational Sciences (NCATS), 2009)
# About 5,100 (32%) of roughly 16,000 compounds were called active. About 25% were inconclusive and are not listed. This is one part of the list. Unmarked numbers belong to inactive results. Calls come from the whole dose curve; as a rule, active = well fitted curve in the direction sought with a large enough effect; inconclusive = small, poorly fitted or top-dose-only effect, or effect the other way; inactive = no such curve, though single readings can be large or run the other way.
# Target: Cytochrome P450 3A4 (Homo sapiens) (UniProt P08684)
# Test: Cytochrome panel assay with activity outcomes
# Conditions: recombinant CYP, pro-luciferin dealkylation, luminescence, p450-cyp3a4; series mostly up to 57.1 µM; activity, negative = inhibition: at the top concentration
# % is set by controls: 0 for no effect and ±100 for the full control effect.
# Cytochrome P450 3A4 (Homo sapiens), sequence (P08684 whole entry, looked up): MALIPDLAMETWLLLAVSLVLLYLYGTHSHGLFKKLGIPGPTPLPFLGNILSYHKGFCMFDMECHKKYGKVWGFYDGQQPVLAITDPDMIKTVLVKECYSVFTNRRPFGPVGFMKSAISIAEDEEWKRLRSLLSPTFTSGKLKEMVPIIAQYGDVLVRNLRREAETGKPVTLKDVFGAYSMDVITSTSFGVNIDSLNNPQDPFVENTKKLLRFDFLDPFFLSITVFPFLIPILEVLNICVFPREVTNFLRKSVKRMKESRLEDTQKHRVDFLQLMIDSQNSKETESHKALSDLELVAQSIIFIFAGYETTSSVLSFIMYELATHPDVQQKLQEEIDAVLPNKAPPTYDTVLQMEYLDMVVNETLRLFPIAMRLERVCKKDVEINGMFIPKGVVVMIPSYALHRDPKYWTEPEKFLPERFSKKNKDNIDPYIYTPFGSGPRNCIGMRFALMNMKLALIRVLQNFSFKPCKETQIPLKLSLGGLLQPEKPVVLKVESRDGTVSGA
Compound,"activity, negative = inhibition",AC50
CNc1cc(-c2c(C)noc2C)ncn1,-3%,
CS(=O)(=O)N1CCC2(CCN(c3ccncc3)CC2)CC1,-8.79%,
Cc1cccc(C)c1NC(=O)C(c1ccc(Cl)cc1Cl)N1CCCCC1 (centres undefined),,3.98 µM (active)
O=C1C2Sc3[nH]c(=O)sc3C(c3ccccc3)C2C(=O)N1c1ccc(Cl)cc1 (centres undefined),,12.6 µM (active)
CCOC(=O)c1[nH]c2ccc(OC)cc2c1NC(=O)c1ccc2c(c1)OCO2,,1.41 µM (active)
COc1ccc(N(CC(=O)Nc2cccc(C)c2)S(=O)(=O)c2c(C)n[nH]c2C)cc1,,3.16 µM (active)
O=C(c1cnccn1)N1CCC2(CCCN(Cc3nccs3)C2)CC1,,12.6 µM (active)
Oc1ccc2ccccc2c1CN(Cc1c(O)ccc2ccccc12)C1CCCCC1,-12% [at 11.4 µM],
O[C@H](CNc1ccccn1)c1ccccc1,-27.1% [at 11.4 µM],
Cc1nn(Cc2c(F)c(F)c(F)c(F)c2F)c(C)c1NC(=O)c1cccc(COc2ccccc2Cl)c1,,3.98 µM (active)
Cn1cc(-c2nc3cnc(Oc4ccccc4)nc3n(C)c2=O)c2ccccc21,,inactive
Nc1ccc(C(=O)C[C@H](N)C(=O)O)cc1O,-6.46% [at 11.4 µM],
CCC(C)[C@H](NC(=O)NC1CCN(Cc2ccccc2)CC1)C(=O)OC (some centres undefined),6.5%,
CC(C)(C)N(NC(=O)Nc1ccc(Cl)c(Cl)c1)C(=O)c1ccccc1,,14.1 µM (active)
C[C@@H](O)[C@H]1C(=O)N2C(C(=O)O)=C(S[C@@H]3CN[C@H](C(=O)N(C)C)C3)[C@H](C)[C@H]12,-19.2% [at 25.6 µM],
CCCCCCCCCCCCCCCC(=O)NC(C)C,-13.2%,
CCCNC(=O)OC[C@@H]1O[C@H](c2ccccc2)C=C[C@@H]1Oc1ccc(OC)cc1,,3.98 µM (active)
CCN(CC)c1ccc(NC(=O)c2cccnc2)c(C)c1,1.22% [at 2.29 µM],
CCOC(=O)c1sc(N(Cc2ccccc2)C(=O)CN2C(=O)CN(C)C2=O)nc1C,,12.6 µM (active)
CCc1cccc2c(-c3ccccc3)c3c(nc12)OCC3,-68.4%,
Cc1c(NC(=S)N/N=C/c2ccc(O)cc2)c(=O)n(-c2ccccc2)n1C,-17.4%,
O=C(O)c1ccccc1Nc1cccc(OCc2ccc3ccccc3n2)c1,,1.58 µM (active)

Compound,"activity, negative = inhibition",AC50
COc1ccc(C2Nc3ccccc3C(=O)N2Cc2ccco2)cc1COc1ccc([N+](=O)[O-])cc1 (centres undefined),,4.47 µM (active)
C/C(CCN1CCCCc2nc(C)c(C)cc21)=N\O[C@@H](C)c1cc(-c2c(C)cc(C)cc2C)no1,,3.98 µM (active)
CCC1(C)Cc2c(sc3nnn(CC(=O)Nc4cccc5ccccc45)c(=O)c23)CO1 (centres undefined),,10 µM (active)
CCCCC(=O)NCCc1c(Cc2ccccc2)[nH]c2ccccc12,,0.794 µM (active)
CN1CCN(c2ncc3nc(-c4cccs4)c(=O)n(Cc4cccs4)c3n2)CC1,,10 µM (active)
CCN(CC)C(=O)CSc1nnc(-c2cc3ccccc3cc2O)n1CC,,7.94 µM (active)
CN1CCN(NC(=O)CN2C(=O)/C(=C/c3c(Cl)cccc3Cl)SC2=S)CC1,,14.1 µM (active)
CN(C)c1ncc2ncc(=O)n(CCC#N)c2n1,-17.1%,
CCOC(=O)C(C(=O)NCc1ccc(C)cc1)c1ncc(C(F)(F)F)cc1Cl (centres undefined),,1.26 µM (active)
c1cncc(CNc2ncn[nH]2)c1,-14.4% [at 11.4 µM],
Cc1ccccc1-c1nccc(NCCN2CCOCC2)n1,,25.1 µM (active)
Fc1ccc2c(c1)C1C=CCC1C(c1cc3c(cc1Br)OCO3)N2 (centres undefined),-4.14% [at 2.29 µM],
CC(C)(C)c1cc2c(O)c(c1)Cc1cc(C(C)(C)C)cc(c1O)Cc1cc(C(C)(C)C)cc(c1O)Cc1cc(C(C)(C)C)cc(c1O)Cc1cc(C(C)(C)C)cc(c1O)Cc1cc(C(C)(C)C)cc(c1O)Cc1cc(C(C)(C)C)cc(c1O)Cc1cc(C(C)(C)C)cc(c1O)C2,-24.5% [at 11.4 µM],
O=CN[C@@H](Cc1cnc[nH]1)C(=O)O,-4.87% [at 11.4 µM],
CSc1ncnc2c1ncn2[C@@H]1O[C@@H](CO)[C@H](O)O[C@@H]1O,-26.2% [at 11.4 µM],
CN(C)c1ncc2nc(-c3ccccc3)c(=O)n(CCC#N)c2n1,3.78%,
NOCC(=O)O,4.96%,
COc1cc(C(=O)Oc2ccccc2/C=N/NC(=O)c2ccc(C)cc2)cc(OC)c1OC,18.9%,
Cc1cc(=O)oc2cc(O)c(CN(C)CC(=O)O)cc12,-2.73% [at 11.4 µM],
O=C(NC(NC(=S)Nc1cc(Cl)ccc1Cl)C(Cl)(Cl)Cl)c1ccco1 (centres undefined),,6.31 µM (active)
O=S1(=O)OC(c2ccc(O)cc2)(c2ccc(O)cc2)c2ccccc21,-11.8% [at 11.4 µM],
O=c1c(-c2nc3ccccc3s2)cccn1Cc1ccc(Cl)cc1,,14.1 µM (active)

Compound,"activity, negative = inhibition",AC50
CCOC(=O)Cc1csc(NC(=O)c2ccc(Cl)nc2)n1,,14.1 µM (active)
CCOC(=O)c1cc(C(=O)OCC)cc(-n2cc(O)c(C(=O)OCC)n2)c1,-9.96%,
CC(C)C(NC(=O)C12CC3CC(CC(C3)C1)C2)C(=O)NC1=NCCS1 (centres undefined),,15.8 µM (active)
Cc1cccc(CNc2ccnc(-c3ccc(C(=O)N(C)C)cc3)n2)c1,,3.16 µM (active)
CCCC1C(=O)N(c2ccccc2)C1c1ccccc1 (centres undefined),1.96% [at 2.29 µM],
COc1cccc(-c2cc(NCc3cccnc3)ncn2)c1,,3.98 µM (active)
COc1ccc(C(C(=O)Nc2ccc(F)cc2)N(C(=O)Cn2nnc3ccccc32)C2CC2)cc1 (centres undefined),,3.55 µM (active)
O=C(CSc1nccn1-c1ccccc1)c1ccc(Cl)cc1,,10 µM (active)
C=CCNc1nc(SCC=C)nc2ccsc12,,12.6 µM (active)
CC12c3ccccc3C(c3ccccc31)C1C(=O)N(Cc3cccnc3)C(=O)C12 (centres undefined),,1.58 µM (active)
CCCC[C@H](CC)CN1CN(C[C@@H](CC)CCCC)CC(C)(N)C1,-17.4% [at 25.6 µM],
CCCC(O)(CCC)C(=O)NN1CCCCC1,-18.6%,
CC(=O)c1cn(CC(=O)Nc2c(C)cccc2C)c2ccccc12,,11.2 µM (active)
O=C(Cn1cccc1C(=O)c1ccccc1)NCc1cccs1,,10 µM (active)
COc1ccc(-n2ncc3c(NCC4CCCO4)ncnc32)cc1 (centres undefined),-18.3%,
COc1cccc(-c2[nH]nc3c2C(c2ccc(C)o2)C(C#N)=C(N)O3)c1 (centres undefined),-27.5% [at 2.29 µM],
CCOC(=O)c1ccccc1N/C=C1\CCCCC1=O,-9.45% [at 11.4 µM],
CCOC(=O)c1cnc(-c2ccccc2)nc1Oc1ccc(Cl)cc1,0.243%,
O=C(O)CC(c1ccccc1)n1cnnn1 (centres undefined),19%,
COc1ccc2[nH]cc(CCNc3nc(-c4ccoc4)nc4ccccc34)c2c1,,3.16 µM (active)
